The text below walks through data of PubChem BioAssay (Tox21).

SMILES strings stand for the structures. Inconclusive results are not listed. The source holds several records for some structures; these can differ, active in one and inactive in another. The source made the active and inactive calls. Unless noted, the call rests on the fitted dose curve; in most records, active means well fitted curve in the direction sought with a large enough effect in the repeat runs; inconclusive means weak or mixed curves; inactive means no such curve, though single readings can be large; an effect the other way counts as inactive or inconclusive.

Experiment [1] can be described thus: qHTS assay to identify small molecule agonists of the peroxisome proliferator-activated receptor delta (PPARd) signaling pathway - cell viability counter screen (AID 743211). Further: nearly all actives have a fitted effect of over 55% in size. The method in brief: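 Viability of GeneBLAzer PPARd UAS-bla HEK293H cells was assessed after 17 h compound incubation at 37C, using CellTiter-Glo reagent added after the reporter read and luminescence recorded 30 min later.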
A general note: qHTS replaces the single test concentration by a dilution series.

The nature of experiment [2]: qHTS assay to identify small molecule antagonists of the peroxisome proliferator-activated receptor delta (PPARd) signaling pathway - cell viability counter screen (AID 743213). Further: nearly all actives have a fitted effect of over 50% in size. Put shortly:
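Cytotoxicity counter screen: CellTiter-Glo luminescence read 30 min after addition, in the same wells as the reporter assay. There, PPARd UAS-bla HEK293H cells (3000/well) were treated 17 h at 37 C with compound and 300 nM L165041.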

A short description of experiment [3]: qHTS assay to identify small molecule agonists of the farnesoid-X-receptor (FXR) signaling pathway - cell viability counter screen (AID 743218). Further: nearly all actives have a fitted effect of over 45% in size. The method in brief:
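Same-well cytotoxicity check on FXR-UAS-bla HEK 293T cells: 5 h attachment, 16 h compound at 37 C, CellTiter-Glo luminescence read at room temperature after 30 min.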

The nature of experiment [4]: qHTS assay to identify small molecule antagonists of the farnesoid-X-receptor (FXR) signaling pathway - cell viability counter screen (AID 743221; active means well fitted cell-killing curve with a large enough effect in the repeat runs, not every such curve was filed as active; further: nearly all actives have a fitted effect of over 50% in size). Put shortly:
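Quantitative HTS of the Tox21 10K library run in parallel with the beta-lactamase reporter read. HEK 293T cells carrying a UAS-driven bla reporter got compound and 50 uM CDCA (final) for 16 h; ATP-based luminescence followed.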

Experiment [5] concerns the target Vitamin D3 receptor (Homo sapiens) (UniProt P11473). Description: qHTS assay to identify small molecule agonists of the vitamin D receptor (VDR) signaling pathway (AID 743222; calls by dose curve). Put shortly: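 Using LiveBLAzer B/G FRET detection, agonism was scored in VDR-bla cells exposed overnight (16 h, 37C) to DMSO-dissolved compounds; substrate incubation was 2 h at room temperature.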

Experiment [6] shares this target. Description: qHTS assay to identify small molecule antagonists of the vitamin D receptor (VDR) signaling pathway (AID 743223; active means well fitted inhibition curve with a large enough effect in the signal ratio in the repeat runs, not every such curve was filed as active; the % refers to the signal ratio). Put shortly:
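Fluorescence from LiveBLAzer B/G FRET substrate, read after 2 h at room temperature, reflects beta-lactamase reporter activity in VDR-bla cells treated 16 h at 37C with compounds and agonist 1alpha,25-dihydroxyvitamin D3 (3 nM final).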

Experiment [7] is described as follows: qHTS assay to identify small molecule agonists of the vitamin D receptor (VDR) signaling pathway - cell viability counter screen (AID 743224). Further: series mostly up to about 63 µM; nearly all actives have a fitted effect of over 50% in size. Put shortly: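 Counter screen for cytotoxicity: VDR-bla cells at 2,000 cells/well, 16 h compound exposure, then CellTiter-Glo luminescence after the beta-lactamase measurement.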
A short description of experiment [8]: qHTS assay to identify small molecule antagonists of the vitamin D receptor (VDR) signaling pathway - cell viability counter screen (AID 743225). Further: nearly all actives have a fitted effect of over 50% in size. Put shortly:
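Cells (VDR-UAS-bla HEK 293T) are plated, rested 4 h at 37C, dosed with compound and 3 nM final 1-alpha,25-dihydroxy vitamin D3, and incubated 16 h. Viability is taken from CellTiter-Glo luminescence in the reporter wells.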

Experiment [9] in a line: qHTS assay to identify small molecule agonists of the NFkB signaling pathway (AID 1159509; active means well fitted curve in the direction sought with a large enough effect in the signal ratio in the repeat runs, not every such curve was filed as active; the % refers to the signal ratio; further: series mostly up to about 61 µM). Put shortly:
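Beta-lactamase reporter assay run in quantitative high-throughput format on an NF-kB-responsive ME-180 line, with 5 hr compound treatment and a FRET-based blue/green fluorescence readout.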

A short description of experiment [10]: qHTS assay to identify small molecule agonists of the NFkB signaling pathway - cell viability counter screen (AID 1159515; calls by dose curve; further: series mostly up to about 61 µM; nearly all actives have a fitted effect of over 55% in size). The method in brief: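 Counter screen run alongside the NFkB-bla agonist assay: ME-180 reporter cells exposed to compounds for 5 hr, then lysed with CellTiter-Glo in the same wells. Luminescence, read after 30 min, reflects viable cells.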

Experiment [11] can be described thus: qHTS assay to identify small molecule agonists of the endoplasmic reticulum stress response signaling pathway (AID 1159516; active means well fitted activation curve with a large enough effect in the signal ratio in the repeat runs, not every such curve was filed as active; the % refers to the signal ratio). The method in brief:
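For this screen, HeLa cells stably carrying beta-lactamase under the ER stress response element received test compounds, positive controls or DMSO for 5 hr at 37 C; B/G FRET substrate was then added and dual-wavelength emission recorded.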

Experiment [12] is described as follows: qHTS assay to identify small molecule agonists of the endoplasmic reticulum stress response signaling pathway - cell viability counter screen (AID 1159517; calls by dose curve). Put shortly: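 Steps: seed 1,500 ESRE-bla HeLa cells per well; incubate overnight at 37 C, 5% CO2; add compounds in DMSO for 5 hr; run FRET substrate 2 hr RT; add CellTiter-Glo, wait 30 min, read luminescence.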

Experiment [13] is described as follows: qHTS assay to identify small molecule antagonists of the retinoid-related orphan receptor gamma (ROR-gamma) signaling pathway - cell viability counter screen (AID 1159520). Further: nearly all actives have a fitted effect of over 50% in size. Put shortly: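 Tet-on ROR gamma CHO cells were given compounds for 2 hr, then doxycycline hyclate at 1 uM final, and incubated 16 hr at 37 C. Viability was measured as ATP content by CellTiter-Glo luminescence.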

The target of experiment [14] is Nuclear receptor ROR-gamma (Homo sapiens) (UniProt P51449). Description: qHTS assay to identify small molecule antagonists of the retinoid-related orphan receptor gamma (ROR-gamma) signaling pathway (AID 1159521; further: nearly all actives have a fitted effect of over 50% in size; further: potency means the concentration at half of the fitted maximal effect). The method in brief:
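RORγ antagonism is scored from reduced reporter luminescence in Tet-on CHO cells. Induction used 1 uM final doxycycline hyclate for 16 h at 37 C, following a 2 h compound exposure.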

Experiment [15] can be described thus: qHTS assay to identify small molecule agonists of the AP-1 signaling pathway (AID 1159526; calls by dose curve).
Experiment [16] deals with Peroxisome proliferator-activated receptor delta (Homo sapiens) (UniProt Q03181). Put plainly: qHTS assay to identify small molecule agonists of the peroxisome proliferator-activated receptor delta (PPARd) signaling pathway (AID 743212; calls by dose curve). Put shortly:
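Read-out: beta-lactamase FRET fluorescence after 2 h room-temperature incubation with LiveBLAzer B/G substrate. Cells were HEK293H carrying a UAS-bla reporter for PPARd, treated at 37 C with DMSO-dissolved compounds.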

The target is the same in experiment [17]. Put plainly: qHTS assay to identify small molecule antagonists of the peroxisome proliferator-activated receptor delta (PPARd) signaling pathway (AID 743215; active means well fitted inhibition curve with a large enough effect in the signal ratio in the repeat runs, not every such curve was filed as active; the % refers to the signal ratio;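 further: cells stimulated with agonist L165041 at 300 nM final during compound exposure; series mostly up to about 62 µM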). The method in brief: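 Screen format: qHTS, antagonist mode. HEK293H PPARd-bla cells received compound and 300 nM L165041 (final), 17 h, 37 C. Beta-lactamase detected via FRET substrate fluorescence, 2 h, room temperature.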

Experiment [18] deals with Bile acid receptor (Homo sapiens) (UniProt Q96RI1). Description: qHTS assay to identify small molecule antagonists of the farnesoid-X-receptor (FXR) signaling pathway (AID 743217; active means well fitted inhibition curve with a large enough effect in the signal ratio in the repeat runs, not every such curve was filed as active; the % refers to the signal ratio). The method in brief:
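Quantitative HTS, beta-lactamase reporter format: FXR-UAS-bla HEK 293T cells co-treated 16 h at 37 °C with compounds and 50 uM final chenodeoxycholic acid, then read by B/G FRET fluorescence.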

A short description of experiment [19]: qHTS assay to identify small molecule agonists of the AP-1 signaling pathway - cell viability counter screen (AID 1159525; calls by dose curve; further: nearly all actives have a fitted effect of over 55% in size). The method in brief: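 Same-well cytotoxicity counter screen of the Tox21 10K library in ME-180 cells. The readout is ATP-dependent luminescence after 5 h compound treatment. Data are normalised to DMSO and tetra n-octyl ammonium bromide controls.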

Sequence of Bile acid receptor (Homo sapiens) (Q96RI1 whole entry, looked up): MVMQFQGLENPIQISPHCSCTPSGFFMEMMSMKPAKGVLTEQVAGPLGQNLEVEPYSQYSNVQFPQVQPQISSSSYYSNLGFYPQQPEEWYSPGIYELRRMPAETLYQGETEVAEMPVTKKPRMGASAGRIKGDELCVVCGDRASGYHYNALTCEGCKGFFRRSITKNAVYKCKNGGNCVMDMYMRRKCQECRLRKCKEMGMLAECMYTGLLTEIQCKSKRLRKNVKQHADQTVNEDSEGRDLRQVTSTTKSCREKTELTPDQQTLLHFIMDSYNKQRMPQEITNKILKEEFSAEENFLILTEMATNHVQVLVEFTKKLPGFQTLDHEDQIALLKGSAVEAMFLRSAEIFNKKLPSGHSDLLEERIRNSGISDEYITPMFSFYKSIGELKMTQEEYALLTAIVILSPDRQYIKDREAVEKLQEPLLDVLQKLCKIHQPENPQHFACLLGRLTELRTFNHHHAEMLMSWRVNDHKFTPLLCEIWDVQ
Sequence of Vitamin D3 receptor (Homo sapiens) (P11473 whole entry, looked up): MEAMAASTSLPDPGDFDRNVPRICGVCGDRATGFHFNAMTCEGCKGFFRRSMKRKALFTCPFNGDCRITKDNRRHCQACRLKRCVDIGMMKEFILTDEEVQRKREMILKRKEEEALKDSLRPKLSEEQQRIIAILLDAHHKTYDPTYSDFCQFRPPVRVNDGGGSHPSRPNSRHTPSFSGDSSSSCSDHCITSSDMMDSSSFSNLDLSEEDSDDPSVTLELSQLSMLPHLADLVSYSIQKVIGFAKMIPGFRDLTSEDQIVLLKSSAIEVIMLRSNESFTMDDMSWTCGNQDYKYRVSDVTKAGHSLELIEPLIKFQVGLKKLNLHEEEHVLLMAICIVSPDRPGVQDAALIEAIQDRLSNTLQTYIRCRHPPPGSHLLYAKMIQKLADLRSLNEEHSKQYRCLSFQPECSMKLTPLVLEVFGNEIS
Sequence of Peroxisome proliferator-activated receptor delta (Homo sapiens) (Q03181 whole entry, looked up): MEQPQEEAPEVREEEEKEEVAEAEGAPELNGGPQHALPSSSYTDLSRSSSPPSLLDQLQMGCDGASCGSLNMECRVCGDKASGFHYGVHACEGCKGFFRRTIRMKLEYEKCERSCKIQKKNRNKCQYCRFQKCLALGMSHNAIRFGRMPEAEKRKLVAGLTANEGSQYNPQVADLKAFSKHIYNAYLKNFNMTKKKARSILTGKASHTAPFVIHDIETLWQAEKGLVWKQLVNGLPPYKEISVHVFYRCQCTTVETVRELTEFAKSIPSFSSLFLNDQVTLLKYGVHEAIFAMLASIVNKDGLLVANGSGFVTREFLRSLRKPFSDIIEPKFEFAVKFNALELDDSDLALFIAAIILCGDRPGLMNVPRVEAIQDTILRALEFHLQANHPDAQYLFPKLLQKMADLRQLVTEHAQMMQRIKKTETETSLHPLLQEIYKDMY

Turning to `CCCCOC(=O)CCCCCCCCC(=O)OCCCC`, the Potency entry in [1], in experiment [2], in [3], in experiment [6], in experiment [7] and in experiment [12] was “inactive” in each case. Further, the Potency entry in experiment [14] and in experiment [15] was “inactive” each time. Besides, the call in experiment [4], in [5], in experiment [8], in experiment [9], in experiment [10] and in experiment [11] was inactive. In experiment [13], the compound was classed as inactive.

`C[C@]12C[C@H](O)[C@H]3[C@@H](CCC4=CC(=O)CC[C@@]43C)[C@@H]1CC[C@@H]2C(=O)CO`: the Potency entry in experiment [1], in [2], in experiment [18], in experiment [3], in experiment [7] and in [12] was “inactive” in each case. Moreover, the Potency entry in experiment [15] is “inactive”. In addition, the compound was called inactive in experiment [16], in experiment [17], in experiment [4], in [8], in experiment [9] and in experiment [10]. Further, the compound was called inactive in [13] and in experiment [19]. For the same compound, in experiment [14], the Potency was 48.6 µM (active) and inactive.

Take `C=C(C)C(N)=O`: the Potency result in experiment [1], in [2], in experiment [3], in [6], in experiment [7] and in [12] was “inactive” throughout. Besides, the Potency result in experiment [14] and in experiment [15] was “inactive” throughout. In addition, the outcome in [4], in experiment [5], in [8], in [9], in [10] and in experiment [11] was inactive. The compound was classed as inactive in [13].

As for `O=c1cc[nH]c(=O)[nH]1`, the Potency entry in [1], in experiment [2], in [3], in experiment [6], in [7] and in experiment [12] was “inactive” each time. In addition, the Potency result in [14] and in experiment [15] was “inactive” throughout. For the same compound, the compound was classed as inactive in experiment [16], in [17], in experiment [4], in [5], in experiment [8] and in experiment [9]. Further, the compound was classed as inactive in experiment [10], in [11] and in [13].

For the compound `CC(=O)c1ccc(S(=O)(=O)NC(=O)NC2CCCCC2)cc1`, the Potency entry in [1], in experiment [2], in experiment [18], in experiment [3], in experiment [6] and in experiment [7] was “inactive” each time. Besides, the Potency entry in experiment [12], in experiment [14] and in experiment [15] was “inactive” throughout. For the same compound, the result in [16], in experiment [17], in [4], in experiment [5], in experiment [8] and in experiment [9] was inactive. In addition, the compound was classed as inactive in experiment [10], in [13] and in experiment [19].

With `C[C@]12CC[C@@H]3c4ccc(O)cc4CC[C@H]3[C@@H]1CCC2=O`, the Potency entry in experiment [1], in experiment [2], in experiment [18], in experiment [3], in experiment [7] and in [12] was “inactive” in each case. The Potency entry in experiment [15] was “inactive”. Also, the compound was classed as inactive in experiment [4], in experiment [8], in experiment [9], in [10], in [11] and in experiment [13]. The call in experiment [19] was inactive.

In the case of `CC(C)(C)NCC(O)c1ccc(O)c(CO)c1` (stereo not drawn), the Potency result in experiment [1], in [2], in [3], in experiment [7], in experiment [12] and in experiment [14] was “inactive” throughout. Besides, in [15], the Potency result was “inactive”. For the same compound, the compound was called inactive in experiment [16], in experiment [17], in experiment [4], in [8], in [9] and in experiment [10]. Moreover, the compound was called inactive in experiment [11] and in [13].

`COc1cc(C=O)ccc1O`: the Potency result in experiment [1], in [2], in [18], in experiment [3], in experiment [6] and in [7] was “inactive” each time. For the same compound, the Potency entry in experiment [12], in [14] and in [15] was “inactive” each time. The result in experiment [16], in [17], in [4], in experiment [5], in experiment [8] and in experiment [9] was inactive. In addition, the call in experiment [10], in experiment [13] and in experiment [19] was inactive.
